Results on 15 compounds are retold here after PubChem BioAssay.

SMILES strings stand for the structures. For part of these data: Potency and affinity values are given separately. The source made the active and inactive calls.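 The calls were made as follows, unless noted: active = compound raising the membrane signal above positive-control mean plus 3 SD in both repeats, and a primary screen hit; inactive = the rest.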

Test [1] deals with TRPC4 beta (transient receptor potential cation channel C4), mouse. The test can be described thus: activators of mouse TRPC4 channel, confirmation, cell-based, Fluo4 calcium, HEK293 TRPC4beta/mu-opioid, duplicates, 10 µM (AID 2426;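 active = fluorescence ratio normalized to control raised more than 50% in primary screen plus both repeat runs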). The settings on record: Fluo4 calcium fluorescence, at 10 µM; active compounds read high.
Test [2] relates to transient receptor potential cation channel C4 beta (TRPC4), mouse. The test can be described thus: activators of mouse TRPC4 channel, confirmation, cell-based, second round, Fluo4, HEK293 TRPC4beta/mu-opioid, 1 µM (AID 2461;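 active = primary screen active and over 50% activation in each of two duplicate runs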). The settings on record: Fluo4 calcium fluorescence, at 1 µM; active compounds read high.
For test [3], the system named is TRPC4 (transient receptor potential cation channel C4 beta), mouse. The test can be described thus: positive allosteric modulators of mouse TRPC4, confirmation, cell-based, second round, Fluo-4, HEK293 TRPC4beta/mu-opioid, 1 µM (AID 2554;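 active = primary screen hit whose fluorescence ratio, in both repeats, exceeds the weak agonist control mean by 3 SD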). Conditions: DAMGO EC20, Fluo-4 calcium flux, at 1 µM; active compounds read high.
The test system of test [4] is TRPC4 beta (transient receptor potential cation channel C4), mouse. Description: positive allosteric modulators of mouse TRPC4, confirmation, cell-based, Fluo-4, HEK293 TRPC4beta/mu-opioid (AID 2555;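 active = primary screen hit whose calcium fluorescence ratio, in both repeats, exceeds the weak agonist control mean by 3 SD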). Conditions: DAMGO EC20, Fluo-4 calcium flux, at 10 µM; active compounds read high.
Test [5] addresses Short transient receptor potential channel 4 (Mus musculus) (UniProt Q9QUQ5). The test can be described thus: inhibitors of mouse TRPC4 channel, confirmation, cell-based, Fluo4, HEK293 TRPC4beta/mu-opioid (AID 2636;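 active = calcium signal cut by more than 3 SD below the full-agonist control yet still positive, in both repeats and the earlier primary screen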). Conditions: DAMGO, Fluo4 calcium flux, at 10 µM; active compounds read high. For orientation: Calcium assays in cells follow changes in intracellular calcium, usually with a dye or a luminescent sensor.

Test [6] shares this target. Description: inhibitors of mouse TRPC4 channel, confirmation, cell-based, second round, Fluo4, HEK293 TRPC4beta/mu-opioid, 1 µM (AID 2637;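 active = calcium signal ratio cut to more than 3 SD under the fully stimulated control mean yet still positive, in both repeats and the primary screen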). The settings on record: Fluo4 calcium flux, DAMGO, at 1 µM; active compounds read high.
Test [7] shares this target. Description: mouse TRPC4 channel activators, dose response, cell-based, HEK293 TRPC4/mu-opioid, Fluo-4 calcium (AID 434937;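 active = primary screen activator hit with a dose response curve and TRPC4 channel activation at any tested dose; inactive = no activation, no dose response, or not a primary hit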).
Test [8] shares this target. The test can be described thus: TRPC4 positive allosteric modulators, dose response, cell-based, HEK293 TRPC4/mu-opioid, Fluo-4 calcium, EC20 DAMGO (AID 434941;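 active = earlier screen potentiator hit that boosts the TRPC4 ion channel at some dose, with a dose response; inactive = no potentiation, no dose response, or not a prior hit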;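 also: calcium entry triggered by an EC20 dose of DAMGO at the co-expressed mu-opioid receptor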).
For test [9] the target is unchanged. The test can be described thus: mouse TRPC4 channel inhibitors, dose response, cell-based, HEK293 TRPC4/mu-opioid, Fluo-4 calcium (AID 434942;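 active = primary screen inhibitor hit that blocks the TRPC4 channel at some tested dose, yielding a dose curve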).
The target in test [10] is Short transient receptor potential channel 6 (Mus musculus) (UniProt Q61143). The test can be described thus: inhibition of mouse TRPC6 channel, confirmation, selectivity assay for TRPC4 inhibitor project, cell-based, HEK293, membrane potential dye, duplicate (AID 434948;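 active = active in primary screen and both duplicates, each dropping signal beyond three positive-control SD with fluorescence still positive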). The settings on record: HEK293 TRPC6, membrane potential dye fluorescence, at 10 µM, stimulated with maximal-effect acetylcholine; active compounds read high.
Sequence of Short transient receptor potential channel 6 (Mus musculus) (Q61143 whole entry, looked up): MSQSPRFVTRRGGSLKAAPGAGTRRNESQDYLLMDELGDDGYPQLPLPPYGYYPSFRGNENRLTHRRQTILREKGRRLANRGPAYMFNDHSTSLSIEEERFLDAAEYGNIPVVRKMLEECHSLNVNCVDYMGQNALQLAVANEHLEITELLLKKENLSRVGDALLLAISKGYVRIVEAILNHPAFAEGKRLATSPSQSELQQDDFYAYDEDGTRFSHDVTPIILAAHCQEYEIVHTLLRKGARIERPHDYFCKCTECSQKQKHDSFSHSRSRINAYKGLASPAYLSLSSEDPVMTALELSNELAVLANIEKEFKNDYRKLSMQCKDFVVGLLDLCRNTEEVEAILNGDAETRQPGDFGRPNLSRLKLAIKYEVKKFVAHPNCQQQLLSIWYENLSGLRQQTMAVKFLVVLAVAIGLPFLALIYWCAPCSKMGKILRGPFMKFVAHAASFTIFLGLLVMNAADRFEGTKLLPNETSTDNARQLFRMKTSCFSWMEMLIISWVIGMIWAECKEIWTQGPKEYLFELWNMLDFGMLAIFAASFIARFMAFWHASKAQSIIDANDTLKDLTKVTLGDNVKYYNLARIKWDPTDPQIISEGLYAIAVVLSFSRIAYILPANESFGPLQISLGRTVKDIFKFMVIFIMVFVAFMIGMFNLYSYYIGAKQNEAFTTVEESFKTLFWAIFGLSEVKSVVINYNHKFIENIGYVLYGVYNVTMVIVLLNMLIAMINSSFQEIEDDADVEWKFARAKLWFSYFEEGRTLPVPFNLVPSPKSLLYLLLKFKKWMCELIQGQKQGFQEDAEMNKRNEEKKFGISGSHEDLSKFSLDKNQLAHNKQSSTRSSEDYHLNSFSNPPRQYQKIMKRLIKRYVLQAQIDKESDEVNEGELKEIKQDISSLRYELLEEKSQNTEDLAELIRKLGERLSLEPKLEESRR

Test [11] shares this target. The test can be described thus: activation of mouse TRPC6 channel, confirmation, selectivity assay for TRPC4 activator project, cell-based, HEK293, membrane potential dye, duplicate (AID 434950;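 active = membrane potential signal rise above negative control mean plus 3 SD in both duplicates, also active in the earlier TRPC4 screen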;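 as to activation: 0% = buffer only wells and 100% = acetylcholine maximal-effect wells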). Conditions: HEK293 TRPC6, membrane potential fluorescence, at 10 µM; active compounds read high.
Test [12] shares this target. Description: TRPC6 potentiation by TRPC4 potentiator hits, confirmation, selectivity assay for TRPC4 potentiator project, HEK293 cells, membrane potential dye, duplicate (AID 434952). Conditions: HEK293 TRPC6, membrane potential dye fluorescence, at 10 µM, maximal acetylcholine added after compound; active compounds read high.
Test [13] addresses Short transient receptor potential channel 4 (Mus musculus) (UniProt Q9QUQ5). Description: calcium flux activators in TRPC4/5HT1a cells, counter-screen for TRPC4 activator project, cell-based, second counter screen, HEK293 TRPC4/5HT1a, Fluo-4 (AID 434977;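 active = calcium signal rise above buffer-control mean plus 5 SD in both duplicates, and also a hit in the primary screen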). Conditions: Fluo-4 calcium flux, at 10 µM; active compounds read high.
Test [14] can be described thus: calcium flux inhibitors in TRPC4/5HT1a cells, confirmation, counter-screen for TRPC4 inhibitor project, cell-based, second counter screen, HEK293 TRPC4/5HT1a, Fluo-4 (AID 434978;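 active = primary screen active whose calcium signal fell more than 3 SD beyond the full-serotonin control mean in both duplicate plates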;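 also: serotonin given first at submaximal then at maximal dose after compound preincubation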). Conditions: Fluo-4 calcium flux, at 10 µM, serotonin added to trigger calcium flux; active compounds read high.
The subject of test [15] is TRPC4 (mouse), co-expressed with 5HT1a in HEK293. Description: calcium flux potentiators in TRPC4/5HT1a cells, confirmation, counter-screen for TRPC4 potentiator project, cell-based, second counter screen, HEK293 TRPC4/5HT1a, Fluo-4 (AID 434979;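 active = signal rise over 3 SD above mean of control wells given weak agonist, in both repeats and first screen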). The settings on record: Fluo-4 calcium flux, at 10 µM, serotonin added at its EC20 dose; active compounds read high.
Test [16] in a line: calcium flux activation in mu-opioid HEK293 cells, confirmation, counter-screen for TRPC4 activator project, cell-based, HEK293 mu-opioid receptor line (AID 449723;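 active = hit in primary screen, with calcium signal over 5 SD above buffer well mean in both duplicates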;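 also: counter screen cells carry the mu-opioid receptor alone and lack TRPC4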). The settings on record: Fluo-4 calcium fluorescence, at 10 µM; active compounds read high.
Test [17] is described as follows: calcium flux enhancement in mu-opioid HEK293 cells, confirmation, counter-screen for TRPC4 allosteric potentiator project, cell-based, HEK293 mu-opioid receptor line (AID 449724;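 active = calcium signal rise more than 3 SD above the low-dose agonist control mean, in both duplicate plates and the primary screen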;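 also: HEK293 cells carrying mu-opioid receptor only with no TRPC4 channel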). The settings on record: Fluo-4 calcium flux, at 10 µM, compound added before EC20 DAMGO stimulus; active compounds read high.

Sequence of Short transient receptor potential channel 4 (Mus musculus) (Q9QUQ5 whole entry, looked up): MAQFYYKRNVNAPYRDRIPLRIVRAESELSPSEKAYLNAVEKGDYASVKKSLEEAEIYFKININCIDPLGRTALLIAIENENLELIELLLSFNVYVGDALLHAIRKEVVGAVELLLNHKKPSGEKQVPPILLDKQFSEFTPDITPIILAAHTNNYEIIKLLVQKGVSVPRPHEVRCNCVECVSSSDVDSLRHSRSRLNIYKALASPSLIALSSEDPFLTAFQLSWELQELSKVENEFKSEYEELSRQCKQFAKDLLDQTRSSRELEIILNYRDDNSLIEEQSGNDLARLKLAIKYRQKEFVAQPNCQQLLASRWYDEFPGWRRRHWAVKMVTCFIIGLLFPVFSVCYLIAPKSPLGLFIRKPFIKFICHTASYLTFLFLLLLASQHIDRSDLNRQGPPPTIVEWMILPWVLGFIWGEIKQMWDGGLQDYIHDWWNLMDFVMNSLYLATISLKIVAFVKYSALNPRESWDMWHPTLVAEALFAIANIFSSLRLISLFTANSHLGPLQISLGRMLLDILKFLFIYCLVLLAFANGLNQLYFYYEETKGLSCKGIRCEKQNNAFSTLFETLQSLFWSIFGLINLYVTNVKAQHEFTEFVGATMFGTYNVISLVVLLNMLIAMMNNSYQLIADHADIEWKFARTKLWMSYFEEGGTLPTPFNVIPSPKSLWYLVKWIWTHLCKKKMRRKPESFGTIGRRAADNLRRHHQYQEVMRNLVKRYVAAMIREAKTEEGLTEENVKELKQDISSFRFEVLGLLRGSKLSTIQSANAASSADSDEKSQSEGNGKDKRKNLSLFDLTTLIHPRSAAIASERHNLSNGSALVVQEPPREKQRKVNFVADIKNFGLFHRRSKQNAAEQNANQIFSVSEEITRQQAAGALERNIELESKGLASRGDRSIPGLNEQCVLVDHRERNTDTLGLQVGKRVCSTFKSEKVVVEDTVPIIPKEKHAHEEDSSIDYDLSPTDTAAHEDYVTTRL

For `CCc1ccc(OCc2ccc(C(=O)NCc3ccccn3)o2)cc1`, the outcome in test [1], in test [2], in test [3], in [5], in test [6] and in test [7] was inactive. Besides, the result in [8], in [9], in [10], in [11], in [12] and in [13] was inactive. Also, the outcome in test [14], in [15], in test [16] and in [17] was inactive. In test [4], the potentiation is 19% (active).

For the compound `CCCCCc1ccc(OCCCC[n+]2ccccc2)c(CCCCC)c1`, the result in [1], in [2], in test [3], in test [4], in test [5] and in test [6] was inactive. Further, the outcome in test [7], in test [8], in test [9], in test [10], in test [11] and in [12] was inactive. The outcome in test [13], in test [14], in test [15], in test [16] and in test [17] was inactive.

Regarding `COc1ccc(C(CNC(=O)C2CC2)N(C)C)cc1` (stereo not given), the outcome in test [1], in test [2], in test [3], in [4], in test [5] and in [6] was inactive. Also, the result in [7], in [8], in [9], in [10], in test [11] and in [12] was inactive. Also, the result in [13], in test [14], in test [15], in test [16] and in [17] was inactive.

For the compound `Cc1cc(C)cc(NC(=O)c2nnn(Cc3cc(C)ccc3C)c2N)c1`, the outcome in test [1], in [2], in test [3], in test [5], in test [6] and in test [7] was inactive. The result in test [8], in test [9], in test [10], in [11], in test [12] and in test [13] was inactive. Further, the outcome in test [14], in test [16] and in [17] was inactive. Also, the potentiation in test [4] is 16% (active); in test [15], 27.4% (active).

In the case of `COc1ccc(C2CC(=O)c3cnc(N4CCN(Cc5ccccc5)CC4)nc3C2)cc1` (stereo not given), the result in test [1], in test [2], in test [3], in test [4], in test [5] and in test [6] was inactive. Also, the outcome in test [7], in test [8], in test [9], in test [10], in [11] and in test [12] was inactive. Further, the result in [13], in test [14], in test [16] and in test [17] was inactive. In addition, the potentiation in test [15] is 14.7% (active).

As for `O=C(O)c1nn(CC(=O)N2CCN(c3ncc(C(F)(F)F)cc3Cl)CC2)c(=O)c2ccccc12`, the result in test [1], in [2], in [3], in test [4], in [5] and in [6] was inactive. The outcome in test [7], in [8], in test [9], in test [10], in test [11] and in [12] was inactive. For the same compound, the result in test [13], in test [14], in test [15], in [16] and in test [17] was inactive.

In the case of `CCN(CC(=O)NCc1ccc(Cl)cc1)CC(=O)NC1(C#N)CCCC1`, the result in [1], in test [2], in test [3], in test [4], in test [5] and in test [6] was inactive. For the same compound, the result in test [7], in [8], in test [9], in test [10], in test [11] and in test [12] was inactive. Further, the result in test [13], in test [14], in test [15], in test [16] and in [17] was inactive.

Take `CCCCN(C)CCNC(=O)c1c[nH]c2ccc(S(=O)(=O)N(CC)CC)cc2c1=O`: the outcome in test [1], in test [2], in test [3], in test [5], in test [6] and in [7] was inactive. For the same compound, the outcome in test [8], in [9], in test [10], in test [11], in test [12] and in test [13] was inactive. Besides, the outcome in test [14], in test [16] and in test [17] was inactive. Further, the potentiation in test [4] was 46% (active); in [15], 26.4% (active).

On to `CC(=NCCN1CCN(C(C)=C2C(=O)c3ccccc3C2=O)CC1)C1=C(O)CC(C)(C)CC1=O`, for which the result in test [1], in [2], in test [3], in test [4], in test [5] and in test [6] was inactive. Also, the outcome in test [7], in test [8], in test [9], in [10], in [11] and in test [12] was inactive. For the same compound, the result in [13], in test [14], in [15], in test [16] and in [17] was inactive.

In the case of `CCN1CCCC1CNCc1ccc(Cl)cc1Cl` (stereo not given), the result in test [1], in test [2], in test [5], in test [6], in test [7] and in test [8] was inactive. Besides, the outcome in test [9], in test [10], in test [11], in test [12], in test [13] and in test [14] was inactive. For the same compound, the result in test [16] and in [17] was inactive. Further, the potentiation in test [3] is 11% (active); in test [4], 8% (active); in test [15], 12.9% (active).

In the case of `Cc1ccc(C)c(N(CC(=O)NC2CCCC2)C(=O)c2csnn2)c1`, the outcome in test [1], in test [2], in test [3], in [4], in test [5] and in test [6] was inactive. Besides, the outcome in [7], in test [8], in [9], in test [10], in test [12] and in test [13] was inactive. For the same compound, the outcome in [14], in [15], in [16] and in [17] was inactive. In addition, the activation in test [11] is 30% (active).

As to `COC(=O)c1ccc(/C=N/N2CCN(Cc3ccc(C)cc3C)CC2)cc1`, the result in [1], in [2], in test [5], in test [6], in test [7] and in test [8] was inactive. Moreover, the outcome in [9], in [10], in [11], in [12], in [13] and in test [14] was inactive. Besides, the result in [16] and in test [17] was inactive. Also, the potentiation in test [3] is 6% (active); in test [4], 22% (active); in test [15], 28.6% (active).

On to `Cc1ccccc1OCCNc1cc(N2CCNCC2)ccc1[N+](=O)[O-]`, for which the result in test [1], in test [2], in test [3], in test [4], in test [5] and in [6] was inactive. Besides, the result in test [7], in test [8], in test [9], in [10], in test [11] and in test [12] was inactive. Further, the result in [13], in [14], in test [15], in test [16] and in test [17] was inactive.

As to `COc1ccc(/C=N/n2c(SC)nnc2-c2ccccc2)cc1C`, the result in test [1], in test [2], in [3], in test [5], in [6] and in test [7] was inactive. The result in [8], in [9], in test [10], in test [11], in test [12] and in test [13] was inactive. The outcome in test [14], in test [16] and in test [17] was inactive. Moreover, the potentiation in test [4] was 9% (active); in [15], 20.6% (active).

`CCOC(=O)CCSc1nc(C)cc(C(F)(F)F)c1C#N`: the result in [1], in [2], in test [3], in test [4], in test [5] and in [6] was inactive. For the same compound, the result in test [7], in [8], in [9], in test [10], in [11] and in [12] was inactive. For the same compound, the outcome in test [13], in [14], in [15], in test [16] and in [17] was inactive.
